# Bioassay records from PubChem.
# PNC assembly inh: blocks assembly of the perinucleolar compartment. activity change (PNC), negative = inhibition, % at 10 µM. PC3M PTB-GFP, PNC prevalence imaging, 16 h; active compounds read low. actives 3.1% (n = 140,000);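 active = readout at or below -70, meaning at least 70% loss of cells showing the perinucleolar compartment, a nuclear body marking cancer cells; inconclusive = readout between -30 and a set limit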;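 also: plate controls were DMSO wells for no effect and camptothecin positive control wells for full effect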
#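 PC3M cells stably expressing PTB-GFP, 750–1000 cells/well, treated 16 h at 37 °C with compound (23 nl of library stock), in duplicate. After paraformaldehyde fixation and Hoechst stain, imaged at 20x; PNC prevalence scored by image analysis.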
# IMPase cell inh: cell-permeable inhibitors of inositol monophosphatase (IMPase). P97697. CHO-M1 cells, IP1 accumulation, HTRF TR-FRET ratio. inhibition (IP1 accumulation), % at 46.1 µM. 120,000 tested, under 10 active; active = well fitted curve in the direction sought with a large enough effect in the signal ratio, not every such curve was filed as active; inconclusive = small, poorly fitted or top-dose-only effect, or a change in a side signal; inactive = no such curve, though single readings can be large or run the other way; the % refers to the signal ratio;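 also: cells stimulated with carbachol in lithium chloride buffer; plate controls were DMSO basal wells for no effect and reference inhibitor wells for full effect; higher means more IMPase inhibition seen as more IP1 and lower FRET ratio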
# Target sequence (P97697 whole entry, looked up): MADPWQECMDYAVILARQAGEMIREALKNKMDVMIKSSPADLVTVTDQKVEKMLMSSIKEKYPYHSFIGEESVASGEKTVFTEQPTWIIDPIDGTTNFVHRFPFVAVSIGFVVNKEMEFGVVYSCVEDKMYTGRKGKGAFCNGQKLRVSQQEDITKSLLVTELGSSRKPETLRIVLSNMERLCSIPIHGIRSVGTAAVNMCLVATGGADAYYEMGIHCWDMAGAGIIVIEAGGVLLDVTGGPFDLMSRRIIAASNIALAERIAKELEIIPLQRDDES
#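 The IP-One HTRF competitive assay in carbachol-stimulated CHO-M1 cells quantifies cellular IP1. Compounds spanned up to 46 uM final, and activity is expressed as AC50 from concentration-response fits of the ratio and donor data.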
# ALDH1A1 inh: blocks purified human ALDH1A1 activity. P00352. Purified ALDH1A1, NADH fluorescence, propionaldehyde substrate. Potency, µM (top dose mostly 75.3 µM), without a hit: top-dose activity, negative = inhibition, usual class: inhibitors. actives 7.3% (n = 220,000);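 also: potency is read from the fitted curve at half-maximal effect; plate controls were no enzyme wells and a reference inhibitor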
# IMPase Li inh: cell-permeable IMPase inhibitors with lithium potentiation | CHO-M1 cells, IP1 TR-FRET (IP-One), carbachol + lithium | Potency, µM (top dose mostly 59.4 µM), for inactives: top-dose activity, negative = IMPase inhibition, actives largely listed as inhibitors | actives 0.35% (n = 210,000) | AID 1457; active = well fitted curve in the direction sought with a large enough effect; inconclusive = small, poorly fitted or top-dose-only effect, or another doubt; inactive = no such curve, though single readings can be large; an effect the other way counts as inactive or inconclusive;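 also: IP1 builds up when IMPase is blocked and the TR-FRET signal falls; potency is read from the fitted curve at half-maximal effect; plate controls were basal vehicle for no effect and high inhibitor control for full effect; nearly all actives have a fitted effect of over 50% in size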
#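 CHO cells stably expressing M1 receptor (2000/well, cultured 16–30 h) treated 30 min at 37C with compound plus low lithium. Cytosolic IP1 by TR-FRET (665/620 ratio and 620 channel) after 10 min lysis; AC50 by Hill fit.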
# ALOX12 inhib: inhibitors of human 12-lipoxygenase (ALOX12) | AID 1452 | purified 12-hLO, xylenol orange hydroperoxide absorbance | Potency, µM (top dose mostly 57.1 µM), inactives show at the top dose activity change, negative = inhibition, hits mostly inhibitors | actives 0.12% (n = 150,000); active = well fitted curve in the direction sought with a large enough effect; inconclusive = small, poorly fitted or top-dose-only effect, or another doubt; inactive = no such curve, though single readings can be large; an effect the other way counts as inactive or inconclusive; also: potency is read from the fitted curve at half-maximal effect; % is scaled to controls: 0 for no effect and ±100 for the full control effect; nearly all actives have a fitted effect of over 55% in size
#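 Purified human 12hLO (150 nM), preincubated 15 min with compound, then 40 uM arachidonic acid for 30 min, room temperature, Hepes pH 7.0 with 0.01% Triton X-100. Hydroperoxide detected by ferrous iron/xylenol orange; 573/405 nm absorbance ratio gives reaction progress.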
# HPGD inh: blocks human HPGD enzyme activity; P15428; actives 4.3% (n = 150,000); AID 894; Potency, µM, for the others: at the highest dose activity change, negative = inhibition, hits mostly inhibitors; purified HPGD, NADH fluorescence kinetic, PGE2 substrate; also: potency is read from the fitted curve at half-maximal effect; % is scaled to controls: 0 for no effect and ±100 for the full control effect
# Target sequence (P15428 whole entry, looked up): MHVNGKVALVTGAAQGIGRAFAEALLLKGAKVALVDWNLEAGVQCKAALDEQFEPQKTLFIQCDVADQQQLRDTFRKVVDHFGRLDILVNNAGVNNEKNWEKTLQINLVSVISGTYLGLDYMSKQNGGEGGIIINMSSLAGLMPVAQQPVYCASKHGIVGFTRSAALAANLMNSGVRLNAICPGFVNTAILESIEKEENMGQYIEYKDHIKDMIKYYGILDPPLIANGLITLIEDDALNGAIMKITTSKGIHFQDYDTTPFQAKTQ
#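 20 nM HPGD preincubated 15 min at room temperature with compound in 50 mM Tris-HCl pH 8, 0.01% Tween 20. Started with 1 mM NAD+ and 30 uM prostaglandin E2; NADH fluorescence (360/450 nm) read 5 times over 30-s intervals, last minus first.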
# HPGD inh cf: confirmation of human HPGD inhibitors. shares compounds with HPGD inh. recombinant HPGD, NADH fluorescence, PGE2 substrate. Potency, µM (doses to about 57.1 µM), for inactives: at the top dose activity change, negative = inhibition, hits mostly inhibitors. actives 90% (n = 90). AID 2429; calls by dose curve
# * hit, by the source's call; ? = inconclusive; . = no result shown; [ ] = remark or other dose. Rows were chosen to be rich in hits. Some 11% of all compounds tested hit in one or more screens of this group. Unless noted, calls follow the shape of the dose curve; as a rule, active = well fitted inhibition curve with a large enough effect (not every such curve was filed as active); inconclusive = small, poorly fitted or top-dose-only effect, or another doubt; inactive = no such curve, though single readings can be large or run the other way.
SMILES,PNC assembly inh,IMPase cell inh,ALDH1A1 inh,IMPase Li inh,ALOX12 inhib,HPGD inh,HPGD inh cf
COc1cccc(C2C(C#N)=C(N)N(c3ncn[nH]3)C3=C2C(=O)CCC3)c1 (stereo unspecified),?,.,12.5%,1.0%,1.3%,-15.1%,.
O=C(O)CCCCn1ccc(=O)[nH]c1=O,.,.,7.0%[13.5 µM],-3.7%,-4.4%[11.4 µM],-6.2%,.
CC1CCN(C(=O)CCc2ccc(Oc3cc([N+](=O)[O-])cc([N+](=O)[O-])c3)cc2)CC1,127.4,.,?,19.8%,-4.0%,1µM*,0.891µM*
O=C(CSc1nc2ncc(Br)cc2[nH]1)c1cccc([N+](=O)[O-])c1,5.5,-5.1,?,11.4%,-2.6%,7.94µM*,2.24µM*
O=C1CN2CCN(CC2)CC(=O)Nc2ccc(cc2)S(=O)(=O)c2ccc(cc2)NC(=O)CN2CCN(CC2)CC(=O)Nc2ccc(cc2)S(=O)(=O)c2ccc(cc2)N1,.,.,1.58µM*,-7.8%,-1.8%[11.4 µM],-14.3%,.
Cc1nc(NC2CCCCC2)c2nc(-c3ccccc3)n(C(C)CN(C)C)c2n1 (stereo unspecified),.,.,?,-5.6%,-3.0%,-29.2%,.
COc1ccccc1C(=O)Nc1ccc(C(=O)N2CCCC2)cc1,?,3.7,-4.6%,17.6%[38.3 µM],1.9%,1.41µM*,1µM*
O=C(CCc1ccc(Oc2cc([N+](=O)[O-])cc([N+](=O)[O-])c2)cc1)NC1CCCC1,114.5,.,-6.5%,1.1%,-4.0%,15.8µM*,5.01µM*
S=c1[nH]nc(C2CCCCC2)n1/N=C/c1ccncc1,.,.,-7.7%,-3.0%,.,.,.
Cc1ccc(S(=O)(=O)N/N=C/c2ccc(OCC(=O)Nc3ccccc3Cl)cc2)cc1,14.7,-0.7,-13.8%,9.4%[38.3 µM],-16.2%,14.1µM*,.
CC1CCN(c2c(NCC3CCC(C(=O)NCCc4ccccc4)CC3)c(=O)c2=O)CC1 (stereo unspecified),?,.,-0.4%,-1.0%,0.8%,6.31µM*,6.31µM*
CCOC(=O)CSc1nnc2n(-c3ccccc3)c(=O)c3c4c(sc3n12)CC(C(C)(C)C)CC4 (stereo unspecified),.,-0.8,.,.,.,.,.
COCCN(C(=S)Nc1c(C)cc(C)cc1C)C(C)c1cccnc1 (stereo unspecified),-11.6,.,?,4.0%,-6.1%,7.94µM*,.
O=C(CSc1n[nH]c(-c2ccccc2)n1)Nc1ncc(Br)cc1Br,25.4,0.2,7.4%,7.6%[38.3 µM],-10.1%,0.794µM*,1.41µM*
Cc1cc(Cl)c(S(=O)(=O)Nc2ccon2)cc1OCC(=O)NC1CCCCC1,?,-3.0[1.84 µM],16.9%,-2.1%[38.3 µM],2.9%,1.6%,.
COc1cc([C@H](O)CO)ccc1O,.,-1.2,.,.,5.5%,.,.
Cc1ccc2nc3ccc(N4CCN(C)CC4)nn3c(=O)c2c1,-17.8,4.4,?,-4.9%[38.3 µM],1.3%,-22.6%,.
O=C(c1ccc(N2CCCC2=O)cc1)N1CCCCCC1,80.6,-5.9,?,-26.7%[38.3 µM],2.0%,0.224µM*,0.282µM*
C[N+](C)(C)c1ncnc2c1ncn2[C@@H]1C[C@H](O)[C@@H](CO)O1,.,.,-2.2%[13.5 µM],-8.7%,2.9%[11.4 µM],-8.3%,.
COC(=O)C1CCN(CC(=O)Nc2cc(C)c3c(=O)oc4ccccc4c3n2)CC1,.,5.8,.,.,.,.,.
COCCNC(=O)C1CCC(Cn2c(=S)[nH]c3ccccc3c2=O)CC1 (stereo unspecified),-13.9,10.6,-5.8%,20.4%[38.3 µM],-2.7%,1.78µM*,1.12µM*
O=C(N1CCOCC1)N1CCN(C(=O)N(c2ccccc2)c2ccccc2)CC1,-26.1,15.8,?,?,6.5%,2.8%,.
CCCNC(=O)c1nnsc1S(=O)(=O)c1ccc(Cl)cc1,.,.,20µM*,25.7%,.,.,.
Cc1ccccc1-n1c(SCC(=O)N2CCCC2)nnc1-c1ccccn1,-14.7,0.7,-18.2%,-8.9%[38.3 µM],-3.6%,?,.
CCCCC(=O)Nc1cc2nn(-c3ccc(OCC)cc3)nc2cc1C,.,1.5,.,.,.,.,.
SMILES,PNC assembly inh,IMPase cell inh,ALDH1A1 inh,IMPase Li inh,ALOX12 inhib,HPGD inh,HPGD inh cf
O=C(NCCc1ccccc1)C1CCC(CNc2c(N3CCCCC3)c(=O)c2=O)CC1 (stereo unspecified),63.3,.,-15.7%,9.5%,-0.3%,6.31µM*,6.31µM*
Fc1ccccc1CSc1nc2ncc(Br)cc2[nH]1,35.7,1.1,-15.4%,17.3%[38.3 µM],0.0%,0.794µM*,0.631µM*
COc1c(OC)c2occc2c2oc(=O)ccc12,.,.,?,2.1%,-12.2%,-25.5%,.
COc1cc(C2=NOC(C(=O)NCc3ccc(F)cc3)C2)cc(OC)c1OC (stereo unspecified),-121.0*,1.3,31.6µM*,-14.8%[38.3 µM],0.4%,-22.7%,.
c1ccc(Nc2cccc(Nc3ccccc3)c2)cc1,14.0,.,?,18.7%,-10.6%,7.8%,.
Cc1ccc(C)c(Cn2nnc3c(=O)[nH]c(C(=O)NCc4ccco4)nc32)c1,30.8,6.3,-14.2%,0.3%[38.3 µM],-17.1%,0.562µM*,0.316µM*
COc1ccc(-c2cc(C(F)(F)F)nc(SCC(=O)NC(C)c3ccccc3)n2)cc1 (stereo unspecified),.,3.0,.,.,.,.,.
COc1ccc(-c2cc(C(F)(F)F)n3nc(C(=O)N4CCCCC4)cc3n2)cc1OC,14.8,?,-11.4%,-5.2%[38.3 µM],-3.6%,0.501µM*,0.282µM*
COC1=C/C(=C/c2c(N)n3nc(-c4ccc(C)cc4)sc3nc2=O)C=CC1=O,.,.,1.12µM*,-9.5%,.,.,.
CC(=O)N/C(=C/c1ccc2c(c1)OCO2)C(=O)O,.,.,-0.3%,-8.5%,.,.,.
Cn1ccnc1Sc1nnnn1-c1ccccc1,?,-5.5,-6.8%,-0.8%[38.3 µM],7.6%,-1.9%,.
O=C(O)/C=C\C(=O)Nc1cccc(NC(=O)c2ccccc2)c1,.,.,?,-2.3%,.,.,.
O=C(NCCc1ccc(Cl)cc1)C1CCC(CNc2c(N3CCCCC3)c(=O)c2=O)CC1 (stereo unspecified),13.6,.,-1.6%,6.3%,-3.9%,-27.6%,17.8µM*
Cc1cc(C=C2C(=O)CCCC2=O)c(C)n1-c1ccccc1,0.3,12.6,?,0.4%,-2.8%,-7.5%,.
CC1CCCN(C(=O)c2sc3cc([N+](=O)[O-])ccc3c2Cl)C1 (stereo unspecified),63.1,2.5,5.62µM*,12.0%[38.3 µM],3.3%,0.447µM*,0.501µM*
O=C(c1sc2cc([N+](=O)[O-])ccc2c1Cl)N1CCCCC1,4.1,.,?,9.3%,-4.1%,1.12µM*,0.562µM*
O=C(Nc1ccc(C(=O)N2CCCCC2)cc1)c1ccc(Br)cc1,42.7,9.1,14.1µM*,-2.0%[38.3 µM],-5.0%,0.631µM*,0.355µM*
